IL-1B inflam inh: inflammasome signaling inhibition, IL-1 beta readout. actives 4.7% (n = 360,000). activity change, % at 57.5 µM. THP-1 LPS/ATP IL-1B secretion, AlphaLISA, 16 h; active compounds read low; in the data active = activity change below about -50%; inconclusive = mostly about -30% to -49%
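Secreted IL-1B measured by AlphaLISA bead assay after 16 h compound exposure of THP-1 cells; compounds (final up to 57.5 uM) added 1 h before LPS (250 ng/mL) and ATP (1.25 mM) stimulation; lower signal means less secretion.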
TDP1 cell CPT: DT40-hTDP1 cell growth loss with CPT; Potency, µM (top dose mostly 46.2 µM), most hits filed as inhibitors; AID 686979; chicken DT40 Tdp1-/-;hTDP1 cells + 20 nM CPT, ATP luminescence, 48 h; actives 12% (n = 420,000); also: nearly all actives have a fitted effect of over 55% in size
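Cell growth measured by CellTiter-Glo luminescence after a minimum 48 h, 37 C compound exposure with 20 nM CPT in Tdp1-knockout DT40 cells stably expressing hTDP1, seeded 400/well; qHTS titration format.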
DT40 TDP1 no CPT: qHTS for Inhibitors of human tyrosyl-DNA phosphodiesterase 1 (TDP1): qHTS in cells in absence of CPT | DT40 Tdp1-/- hTDP1 cells, no CPT, ATP luminescence, 48 h | AID 686978, 2013 | Potency, µM (highest dose often 46.2 µM), usual class: inhibitors | actives 15% (n = 420,000); also: nearly all actives have a fitted effect of over 55% in size
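Stably hTDP1-transfected Tdp1-null chicken DT40 cells were treated with library compounds minus camptothecin and grown for at least 48 hr at 37 °C, after which cellular ATP was quantified by luminescence.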
TDP1 inh: inhibitors of human tyrosyl-DNA phosphodiesterase TDP1 | actives 0.28% (n = 350,000) | Q9NUW8 | recombinant TDP1, AlphaScreen DNA substrate cleavage | Potency, µM (series often up to 130 µM), usual class: inhibitors; also: nearly all actives have a fitted effect of over 40% in size
Target sequence (Q9NUW8 whole entry, looked up): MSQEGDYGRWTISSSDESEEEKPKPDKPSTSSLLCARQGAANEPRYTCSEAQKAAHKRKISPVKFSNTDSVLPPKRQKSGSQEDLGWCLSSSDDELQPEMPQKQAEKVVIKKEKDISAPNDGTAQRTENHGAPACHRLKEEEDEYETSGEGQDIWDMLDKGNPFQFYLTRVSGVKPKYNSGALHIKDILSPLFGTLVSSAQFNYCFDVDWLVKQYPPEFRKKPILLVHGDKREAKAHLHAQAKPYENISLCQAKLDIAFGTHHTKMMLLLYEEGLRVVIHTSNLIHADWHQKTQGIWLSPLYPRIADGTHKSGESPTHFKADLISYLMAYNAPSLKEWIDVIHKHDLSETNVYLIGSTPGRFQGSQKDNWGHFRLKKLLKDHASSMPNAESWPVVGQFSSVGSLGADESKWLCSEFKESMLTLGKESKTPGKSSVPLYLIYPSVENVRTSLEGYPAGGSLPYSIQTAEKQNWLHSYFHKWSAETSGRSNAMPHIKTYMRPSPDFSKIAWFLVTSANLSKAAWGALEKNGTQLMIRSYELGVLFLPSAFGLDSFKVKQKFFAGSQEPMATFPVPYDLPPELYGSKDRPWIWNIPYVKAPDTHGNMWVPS
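Signal: AlphaScreen proximity between streptavidin donor and anti-FITC acceptor beads on intact substrate. Reaction: Tdp1 1 nM, substrate 15 nM final, 5 min RT after 15 min compound preincubation.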
Six1-Eya2 blk: inhibitors of human Six1/Eya2 interaction. Q15475+O00167. AlphaScreen GST-Six1/His-Eya2 binding, biochemical; active compounds read low. activity change, % (test concentration not listed). actives 0.56% (n = 360,000). AID 651725; in the data active = activity change below about -65%; inconclusive = mostly about -30% to -63%
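AlphaScreen with GST-Six1 and His-Eya2 (5X mix: 250 nM and 500 nM), glutathione donor and nickel acceptor beads; buffer 50 mM Tris pH 8.0, 300 mM NaCl, 1 mM TCEP; 1 h at 37 C in the dark.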
CtBP-E1A inh: blocks the CtBP interaction with E1A; AlphaScreen GST-E1A/His-CtBP binding, 1536-well; active compounds read low; activity change, % (test concentration not listed); AID 651724; actives 0.49% (n = 340,000); in the data active = activity change below about -65%; inconclusive = mostly about -30% to -63%
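Homogeneous bead-based format: GST-tagged E1A captured on glutathione donor beads, His-tagged CtBP on nickel acceptor beads; compounds precede bead addition by 2 h at 37 °C.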
Each line names hits and unclear results; the compound was inactive in the other large screens. Rows were chosen to be rich in hits. Some 18% of all compounds tested hit in one or more screens of this group. Unless noted, calls follow the shape of the dose curve; as a rule, active = well fitted curve in the direction sought with a large enough effect; inconclusive = small, poorly fitted or top-dose-only effect, or another doubt; inactive = no such curve, though single readings can be large; an effect the other way counts as inactive or inconclusive.

O=C(CC1SC(=Nc2cccc3ccccc23)N(Cc2ccccn2)C1=O)Nc1ccccc1Br (centres undefined)	TDP1 cell CPT 4.6µM, DT40 TDP1 no CPT 2.3µM
CN(C)CCC(Oc1ccccc1OCc1ccccc1)c1ccccc1 (centres undefined)	IL-1B inflam inh -90.1, TDP1 cell CPT inconclusive, DT40 TDP1 no CPT 16.4µM (no result: TDP1 inh)
CCOc1c2ccc(C(=O)N[C@H](C)C3CCCCC3)cc2nn1CCOC	TDP1 cell CPT 1.8µM, DT40 TDP1 no CPT 1µM
COc1ccc(C(C(=O)NCC2CCCO2)N(C(=O)CNC(=O)c2ccco2)c2cc(C)ccc2C)cc1OC (centres undefined)	none
Cc1cccc(C2c3[nH]c4ccccc4c3CCN2C(=O)c2nn(C)c(=O)c3ccccc23)n1 (centres undefined)	IL-1B inflam inh -59.4, TDP1 cell CPT inconclusive, DT40 TDP1 no CPT inconclusive
CC(C)OC(=O)c1cccnc1SCC(=O)N(C)c1ccccc1	none
Cc1ccc(CCNS(=O)(=O)c2ccc(C)cc2)cc1	TDP1 cell CPT inconclusive
COCCn1c(N)c(C(=S)NC(=O)c2cccs2)c(=O)[nH]c1=O	TDP1 cell CPT 10µM, DT40 TDP1 no CPT inconclusive (no result: CtBP-E1A inh)
NC1(C#Cc2ccc3c(=O)c4ccccc4sc3c2)CCCCC1	TDP1 cell CPT 26µM, DT40 TDP1 no CPT inconclusive
CC(Oc1ccccc1)C(=O)N=C1SC2CS(=O)(=O)CC2N1c1ccc(F)cc1 (centres undefined)	none
CCOC(=O)C1=NN(c2cccc(C)c2)C2(S1)SC(C(C)=O)=C(C)N2c1ccccc1 (centres undefined)	none
Cn1nc(C(=O)NCc2ccccc2Cl)c2c1-c1ccccc1S(=O)(=O)C2	TDP1 cell CPT inconclusive, DT40 TDP1 no CPT inconclusive
C(=C\c1nccc2c1[nH]c1ccccc12)/c1ccccc1	TDP1 cell CPT inconclusive, DT40 TDP1 no CPT 15µM (no result: CtBP-E1A inh)
COc1ccc(N2CC(O)=C(c3n(C)c4ccccc4[n+]3C)C2=N)cc1	TDP1 cell CPT inconclusive, DT40 TDP1 no CPT inconclusive
COc1cccc(-c2nc(SCC(=O)Nc3ccc4c(c3)OCCO4)c(-c3ccc(C)cc3)[nH]2)c1	TDP1 cell CPT inconclusive, DT40 TDP1 no CPT 23µM (no result: IL-1B inflam inh, Six1-Eya2 blk, CtBP-E1A inh)
CCCCCc1nc2c(c3c1CCCC3)CCCC2	TDP1 cell CPT inconclusive, DT40 TDP1 no CPT inconclusive
CC1CCCN(C(=O)c2cc3c(-c4ccc(Cl)cc4)nn(C)c3s2)C1 (centres undefined)	TDP1 cell CPT inconclusive, DT40 TDP1 no CPT inconclusive
Cc1ccc(/C=N/Nc2ccnc3cc(Cl)ccc23)c(C)c1	IL-1B inflam inh -77.3, TDP1 cell CPT 6.51µM, DT40 TDP1 no CPT 11.6µM
Cc1c(CN2CCCCC2C)c(=O)n(-c2ccccc2)n1C (centres undefined)	none
CCOc1ccccc1NC(=O)C(=O)CC(=O)c1cccc(OC)c1	TDP1 cell CPT inconclusive, DT40 TDP1 no CPT inconclusive (no result: TDP1 inh)
O=C(Nc1ccncc1)C1CCN(S(=O)(=O)c2cccs2)CC1	DT40 TDP1 no CPT inconclusive
CN(C1=NS(=O)(=O)c2ccccc21)c1ccc(OC(=O)c2ccccc2)cc1	DT40 TDP1 no CPT inconclusive (no result: TDP1 inh)
CCOc1ccccc1C(=O)Nc1ccc(NC(=O)c2ccccc2)cc1	none (no result: TDP1 inh, CtBP-E1A inh)
O=C(CCn1cnc2ccccc21)N=Nc1c(O)[nH]c2ccccc12	TDP1 cell CPT inconclusive
CC1CN(CCS(=O)(=O)c2cc(Cl)ccc2Cl)CC(C)O1 (centres undefined)	IL-1B inflam inh -103, TDP1 cell CPT inconclusive, DT40 TDP1 no CPT inconclusive
NC(=O)C1CCN(C(=O)c2cc3c(s2)CCCC3)CC1	none
COc1ccc(CNC(=O)C(C)n2nc(C)c3c(C)n(-c4ccc(C)cc4)nc3c2=O)cc1 (centres undefined)	TDP1 cell CPT 18µM, DT40 TDP1 no CPT inconclusive
COc1ccc(N2C(=O)N(Cc3ccc(C)cc3)c3ccccc3S2(=O)=O)cc1	TDP1 cell CPT inconclusive, DT40 TDP1 no CPT inconclusive
